In all, about 220,000 compounds went through this assay and about 2,000 (0.91%) were called active. About 2% were inconclusive and are not listed. Rule as the data show it: inconclusive = inhibition above about 80% without an active follow-up result; inactive = below that; test concentration not stated here. The list is a sample of the results. Entries with a potency or affinity are not part of this list.

In general, inhibition refers to the change of the read-out against control, counted positive when it falls.

The nature of the test: M. tuberculosis H37Rv growth inhibitors, H37Rv strain (AID 1626).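 Also: bacteria incubated seven days before Alamar blue readout; 0% = bacteria only wells and 100% = bacteria with antibiotic wells.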 The following applies: stronger effect = higher value, concentration not given here.
In the case of `Cc1nc(NC(=O)c2cc(-n3cnnc3)ccc2Cl)ccc1Br`, the inhibition was 0.92% (inactive).
On to `COc1ccc(CC(=O)OCC(=O)NC(=O)NC23CC4CC(CC(C4)C2)C3)cc1`, for which the inhibition was 0.65% (inactive).
With `O=C(COC(=O)c1ccc(-c2ccc([N+](=O)[O-])cc2)o1)NC(=O)NC1CCCCC1` the figure was 31% (inactive).
With `O=C(NC12CC3CC(CC(C3)C1)C2)c1ccc(=O)oc1` the figure was -2.56% (inactive); with `O=C(NC12CC3CC(CC(C3)C1)C2)c1ccccc1`, 2.5% (inactive); with `CCN(Cc1cc2ccc(C)cc2[nH]c1=O)C(=O)c1cccnc1`, 3.56% (inactive).
With `COCCSc1nnc(NS(=O)(=O)c2ccc(C)cc2)s1` the figure was -4.12% (inactive).
Take `O=C(CSc1nnc(-c2ccco2)n1Cc1ccccc1)OC1CCCCC1`: the inhibition is -11.8% (inactive).
With `N/C(=N\OC(=O)/C=C/c1ccccc1)c1ccc(Cl)cc1` the figure was 1.43% (inactive).
With `COC(=O)c1cc(C#N)c(N2CCOCC2)nc1C` the figure was -9.18% (inactive); with `O=C(O)c1ccccc1-c1ccc(/C=C/c2cc(C(F)(F)F)[nH]c(=O)n2)o1`, -2.38% (inactive); with `O=C(O)c1cc(Cl)ccc1-c1ccc(/C=C/c2cc(C(F)(F)F)[nH]c(=O)n2)o1`, -1.69% (inactive).
For the compound `Cc1ccc(S(=O)(=O)Nc2cc(C(C(=O)OC(C)C)C(=O)C(F)(F)F)c(O)c3ccccc23)c(C)c1` (stereo not drawn), the inhibition is -10.5% (inactive).
For `CCc1nc(N)c(C#N)c(-c2ccc(OC)c(OC)c2)c1C` the value was -2.13% (inactive).
With `O=C(/C=C/c1ccc(OCCCF)cc1)Nc1ccnc(-c2cccnc2)n1` the figure was -6.59% (inactive); with `COc1ccc(CNC(=O)/C=C/c2ccc(OCCCF)cc2)cc1`, 11.3% (inactive); with `CC(=O)Nc1ccc2nc(SCC(=O)N3CCOCC3)sc2c1`, 5.08% (inactive).
Consider `O=C(Nc1ccc2nc(SCc3ccc(Cl)cc3)sc2c1)c1ccccc1C(=O)N1CCOCC1`, for which the inhibition was 4.76% (inactive).
For `CCCn1c(=O)c(C(=O)NCc2ccc(OC)c(OC)c2)c(O)c2ccccc21` the value was -0.33% (inactive); for `COc1ccc(-c2nc(NC(=O)c3nc4nccc(C)n4n3)sc2C)cc1`, -7.46% (inactive); for `Cc1ccc(-c2nc(NC(=O)c3cc(C(C)(C)C)nn3C)sc2C)cc1Cl`, 78.4% (inactive).
Regarding `C1CN(CC2CCN(c3nc4nonc4nc3N3CCSCC3)CC2)CCO1`, the inhibition was -0.53% (inactive).
With `CCCCc1ccc(NC(=O)N[C@@H](C)C(=O)O)cc1` the figure was 0.78% (inactive); with `CCCCc1ccc(NC(=O)CC(C)(C)C)cc1`, 5.76% (inactive); with `CCCCc1ccc(NC(=O)OC)cc1`, 58% (inactive).
For `CCCCc1ccc(NC(=O)CC(C)=O)cc1` the value was 77.5% (inactive); for `CCN(CC)C(=O)C1=C(C)Nc2ncnn2C1c1cccnc1` (stereo not drawn), -0.97% (inactive); for `Cc1nn2c(-c3ccccc3)ccnc2c1-c1ccccc1`, -0.56% (inactive).
With `OCC1OC(n2nnc3ccccc32)C(O)C(O)C1O` (stereo not drawn) the figure was -9.39% (inactive).
Turning to `Cc1cc(NC(=O)CCl)on1`, the inhibition is 0.735% (inactive).
For `Cc1cc(NC(=O)CCl)no1` the value was 65% (inactive); for `CSc1nc(=O)n2cc(C)ccc2n1`, 0.11% (inactive).
With `CCOC(=O)C(NC(C)=O)(Nc1ccc(S(=O)(=O)Nc2cc(C)nc(C)n2)cc1)C(F)(F)F` (stereo not drawn) the figure was -6.92% (inactive); with `O=C(Nc1ccccc1)c1ccc(CSc2ncccn2)cc1`, 3.69% (inactive); with `Cc1ccc(NC(=O)c2ccc(CSc3ccccn3)cc2)cc1`, 14.1% (inactive).
As for `CCOC(=O)C(=CNc1ccc(Oc2cncc(Cl)c2)nc1)C(=O)OCC`, the inhibition is 2.61% (inactive).
`Cc1onc(-c2ccccc2Cl)c1C(=O)Nc1ccc(-n2nncc2-c2ccco2)cc1`: the inhibition is 68% (inactive).
In the case of `O=C(Nc1ccc(-n2nncc2-c2ccco2)cc1)c1ccc(F)cc1`, the inhibition is 0.33% (inactive).
Consider `Cc1ccc(-c2nnn(CC(=O)N3CCCCC3)n2)o1`, for which the inhibition is -0.84% (inactive).
For `CC(OC(=O)C1=COCCO1)C(=O)Nc1ccccc1C#N` (stereo not drawn) the value was -7.04% (inactive); for `CCC(C)NC(=O)Nc1ccc(Br)cc1` (stereo not drawn), 1.26% (inactive).
With `CC(C)(C)NC(=O)Nc1ccc(Br)cc1` the figure was -1.24% (inactive); with `COc1c(Cl)cc(Cl)cc1C(=O)Nc1ccc(NC(=O)c2cccs2)cc1`, 56.1% (inactive); with `COc1ccc(C(=O)/C=C\c2ccc(NC(=O)c3cccs3)cc2)cc1`, -0.27% (inactive).
With `CC1SCC(=O)N(CC(=O)Nc2ccc3c(c2)OCCO3)C1=O` (stereo not drawn) the figure was 2.44% (inactive); with `Nc1nc2ccccc2n1C(=O)CCc1ccccc1`, 0.09% (inactive).
With `Cc1ccc(S(=O)(=O)/N=C(\c2ccc(F)cc2)n2c(C)nc3ccccc32)cc1`, the inhibition was 4.23% (inactive).
With `Cn1c(CNC(=O)c2ccc(F)cc2)nc2ccccc21` the figure was -0.81% (inactive); with `Nc1nc2ccccc2n1C(=O)c1ccco1`, 2.98% (inactive).
For `O=C(COc1ccc2ccccc2c1)N1c2ccccc2Sc2ccccc21` the value was 2.2% (inactive); for `CN(Cc1ccccc1)S(=O)(=O)c1ccc(NS(C)(=O)=O)cc1`, -4.2% (inactive).
For `CC(=O)Nc1cc(Br)ccc1O` the value was 3.76% (inactive).
Turning to `CN(Cc1ccccc1)C(=O)c1cc2ccccc2o1`, the inhibition was 6.83% (inactive).
With `CCOc1cc(C(=O)Nc2ccc(F)cc2)cc(Br)c1OC` the figure was 9.07% (inactive); with `CCN(CC)c1ccc(/C=N/OCC(=O)N2CCCc3ccccc32)cc1`, 1.23% (inactive).
For `CNc1c([N+](=O)[O-])cnn1-c1ccccc1Cl` the value was 4.21% (inactive); for `Cc1ccccc1-c1cnn(-c2cccc([N+](=O)[O-])c2)c1N`, 5.3% (inactive).
With `O=C(CSc1nnc(NC(=O)Cc2ccccc2)s1)NCc1ccco1` the figure was -1.92% (inactive); with `O=C(O)c1sccc1S(=O)(=O)c1ccccc1`, -0.34% (inactive).
`Cn1nccc1C(=O)Oc1ccc(/C=N/NC(=O)c2ccccc2O)cc1`: the inhibition was -6.68% (inactive).
With `Cc1nnc(Cl)c2nn(-c3ccccc3)c(C)c12` the figure was -0.17% (inactive); with `Cc1cccc(CSc2nnc(CCNC(=O)OC(C)(C)C)o2)c1`, 15% (inactive); with `CC(C)(C)OC(=O)NCCCCCc1nnc(SCc2cccc(F)c2)o1`, 75% (inactive).
With `CC(C)(C)OC(=O)NCCCCCc1nnc(SCc2ccc(F)cc2)o1` the figure was 60.9% (inactive).
As for `Cc1ccc(CSc2nnc(CCNC(=O)OC(C)(C)C)o2)cc1`, the inhibition was 7.99% (inactive).
For `O=S(=O)(NC1CCCc2ccccc21)c1cnc[nH]1` (stereo not drawn) the value was 1.01% (inactive); for `O=C(COC(=O)c1cccs1)c1ccc2ccccc2c1`, 7% (inactive); for `Nc1ccccc1C(=O)OCC(=O)c1ccc2c(c1)OCCO2`, -1.04% (inactive).
Take `Nc1nc(N)c(N=Nc2ccc(SCC(=O)O)cc2)c(=O)[nH]1`: the inhibition was -4.15% (inactive).
`CN(C)S(=O)(=O)N(CC(=O)NCCSCc1ccccc1)c1ccccc1`: the inhibition is 22.6% (inactive).
With `Cc1ccc(CN2CCN(Cc3ccncc3)CC2CCO)o1` (stereo not drawn) the figure was -0.74% (inactive); with `CCN(CC)CCOC(=O)c1ccc([N+](=O)[O-])cc1`, 1.65% (inactive); with `Cc1ccc(N2C(=O)C3C(c4ccccc4)(C2=O)C3(c2ccccc2)c2ccccc2)cc1` (stereo not drawn), 7.89% (inactive).
With `O=C1c2ccccc2C(=O)N1c1ccc(Cl)cc1` the figure was -5.9% (inactive); with `CCc1ccccc1N1C(=O)c2cccc3c(N4CCOCC4)c([N+](=O)[O-])cc(c23)C1=O`, 7.95% (inactive).
As to `Cc1cccc(N2C(=O)c3cccc4c(N5CCCCC5)c([N+](=O)[O-])cc(c34)C2=O)c1C`, the inhibition is 9.67% (inactive).
Take `COCCNS(=O)(=O)c1cc(-c2nn(C)c(=O)c3ccccc23)ccc1C`: the inhibition was -0.86% (inactive).
For the compound `Cc1sc2nc(COC(=O)c3cccc(OC(F)F)c3)[nH]c(=O)c2c1C`, the inhibition was 11.1% (inactive).
For `Cc1ccc(NC(=O)COC(=O)c2ccc([N+](=O)[O-])s2)c(C)c1` the value was 9.26% (inactive); for `Cc1cc([N+](=O)[O-])ccc1NC(=O)/C=C/c1cccs1`, -0.49% (inactive); for `COc1ccccc1NC(=O)C(=O)N/N=C/c1ccc([N+](=O)[O-])s1`, 4.5% (inactive).
With `Cc1ccccc1NC(=O)/C=C/c1cccs1` the figure was -3.01% (inactive).
With `CCNc1nc(NCC)nc(SCCOc2ccc(C)cc2)n1` the figure was 15.1% (inactive); with `COc1ccc(S(=O)(=O)NCC2CCCN(C(=O)c3ccco3)C2)cc1` (stereo not drawn), -5.58% (inactive).
For the compound `Cc1cc(CNC(=O)CC2C(=O)NCCN2CC(c2ccccc2)c2ccccc2)on1` (stereo not drawn), the inhibition was 1.54% (inactive).
With `Cn1ncc2c(Nc3ccccc3Cl)nc(Nc3ccccc3Cl)nc21` the figure was 29.2% (inactive).
With `Cn1ncc2c(Nc3ccc(O)cc3)nc(Cl)nc21` the figure was -3.66% (inactive); with `COc1ccc(-n2c(SCC(=O)O)nc3sc4c(c3c2=O)CCC4)cc1`, -7.18% (inactive).
On to `Cc1nc2ccccc2n1Cc1n[nH]c(=S)n1-c1ccc(Cl)cc1`, for which the inhibition is -9.13% (inactive).
For `CCCn1c(Nc2ccc(Cl)cc2)nc2ccccc21` the value was 3.28% (inactive); for `CCc1c(C)[nH]n(-c2nc(-c3ccccc3)cs2)c1=O`, 5.2% (inactive); for `NS(=O)(=O)c1ccc(N=Nc2c(-c3ccccc3)[nH]n(-c3nc(-c4ccccc4)cs3)c2=O)cc1`, 15.4% (inactive).
Consider `CC(C)[C@H](NC(=O)NCc1ccc(F)cc1)C(=O)O`, for which the inhibition was -4.85% (inactive).
With `COc1ccc(C(NC(=O)c2ccc(F)cc2)c2ccccc2)cc1` (stereo not drawn) the figure was -2.49% (inactive); with `COc1ccc(-c2noc(CCCC(=O)Nc3cccnc3)n2)cc1OC`, -1.27% (inactive); with `COc1ccc(CNc2ccc3c(c2)CCC3)cc1OC`, 45.5% (inactive).
For `CCOc1cc(CNc2ccc3c(c2)CCC3)ccc1OC` the value was 46.6% (inactive); for `CC(NC(=O)c1ccc(OC2CCN(S(=O)(=O)N(C)C)CC2)cc1)C1CC1` (stereo not drawn), -9.26% (inactive).

(Values after PubChem BioAssay AID1626 (SRMLSC, 2009).)
